We go through 31 compounds from PubChem BioAssay (Tox21).

A number with no mark means an inactive call. Results filed as inconclusive are left out. The source made the active and inactive calls. Unless noted, calls follow the shape of the full dose curve.

Assay [1] can be described thus: qHTS assay to identify small molecule agonists of the sonic hedgehog signaling (Shh) pathway (AID 1259368).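 Also: NIH/3T3-derived 3T3Gli1-Luc cells carrying a stable Gli1-driven firefly luciferase reporter; series mostly up to about 92 µM; nearly all actives have a fitted effect of over 15% in size.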 In short, it runs like this: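 A Gli1 transcriptional response element controlled firefly luciferase in 3T3Gli1-Luc cells. Compounds and a positive control were added 4 hr after plating, and cells were incubated a further 24 hr at 37 C before luminescence detection.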
(qHTS replaces the single test concentration by a dilution series.)

Assay [2] in a line: qHTS assay to identify small molecule antagonists of the sonic hedgehog signaling (Shh) pathway (AID 1259369). Also: nearly all actives have a fitted effect of over 45% in size. Also: potency is read from the fitted curve at half-maximal effect. In short, it runs like this:
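For antagonist detection, the reporter line received test compounds together with conditioned medium, incubated 24hr at 37 C, 5% CO2, then luminescence was recorded following 30min room-temperature luciferase reagent incubation.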

The target of assay [3] is Estrogen receptor beta (Homo sapiens) (UniProt Q92731). In words: qHTS assay to identify small molecule agonists of the estrogen receptor beta (ER-beta) signaling pathway (AID 1259377; active = well fitted activation curve with a large enough effect in the signal ratio in the repeat runs, not every such curve was filed as active; the % refers to the signal ratio). In short, it runs like this:
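Ratiometric beta-lactamase FRET read-out came after 2 h substrate loading at room temperature. It followed 16 h compound treatment at 37C of GripTite HEK293T cells carrying a UAS-bla reporter, plated in 2% charcoal-stripped FBS medium.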

Assay [4] shares this target. Kind of assay: qHTS assay to identify small molecule antagonists of the estrogen receptor beta (ER-beta) signaling pathway (AID 1259378; active = well fitted inhibition curve with a large enough effect in the signal ratio in the repeat runs, not every such curve was filed as active; the % refers to the signal ratio). In short, it runs like this: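 Antagonist mode: compounds added to beta-lactamase reporter HEK293T ER-beta-UAS cells stimulated with E2 (1nM final), 16 hr at 37C. LiveBLAzer B/G FRET substrate, 2 hours room temperature, fluorescence read-out.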

Assay [5] can be described thus: qHTS assay to identify small molecule agonists of the androgen receptor (AR) signaling pathway in the presence of an antagonist - cell viability counter screen (AID 1259379; active = well fitted curve in the direction sought with a large enough effect in the repeat runs; an effect the other way counts as inactive or inconclusive;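 also: MDA-kb2 human breast cancer cells carrying an MMTV luciferase reporter; series mostly up to about 92 µM; nearly all actives have a fitted effect of over 25% in size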). Put shortly:
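Seed MDA-kb2 at 3,000 cells/well; incubate 5 hr, 37C, 0% CO2. Add nilutamide to 3.0uM final, then pin compounds at 15 concentrations. Incubate 16 hr. Add CellTiter-Fluor at 15 hr, read fluorescence after 1 hr.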

A short description of assay [6]: qHTS assay to identify small molecule agonists of the estrogen receptor beta (ER-beta) signaling pathway - cell viability counter screen (AID 1259380; active = well fitted curve in the direction sought with a large enough effect in the repeat runs; an effect the other way counts as inactive or inconclusive; also: nearly all actives have a fitted effect of over 30% in size; also: potency is read from the fitted curve at half-maximal effect). In short, it runs like this: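 CellTiter-Glo read, 30 min RT, same wells as bla assay; cells ER-beta-UAS-bla HEK293T; 16 hr compound, 37C; medium 2% charcoal-stripped FBS.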
Assay [7] can be described thus: qHTS assay to identify small molecule antagonists of the estrogen receptor beta (ER-beta) signaling pathway - cell viability counter screen (AID 1259382; active = well fitted curve in the direction sought with a large enough effect in the repeat runs; an effect the other way counts as inactive or inconclusive;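 also: HEK293T cells carrying ER-beta-UAS-bla reporter stimulated with estradiol; series mostly up to about 92 µM; nearly all actives have a fitted effect of over 55% in size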). In short, it runs like this: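 In this multiplexed counter screen, cells were seeded at 2,000 per well in medium with 2% charcoal-stripped FBS and incubated 6 hr before compound and 1nM final E2 were added. Sixteen hours later, ATP-based luminescence reported viability.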

Assay [8] is described as follows: qHTS assay to identify small molecule agonists or antagonists of the thyroid stimulating hormone receptor (TSHR) signaling pathway - wild type cell line counter screen (AID 1259384). In short, it runs like this: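 Counter screen in untransfected Hek293: compounds (15-point titration, triplicate) plus phosphodiesterase inhibitor Ro20-1724 added after 18 h plating; 30 min RT. Intracellular cAMP via competitive d2/cryptate immunoassay, 1 h incubation.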

For assay [9], the target named is Estrogen receptor (Homo sapiens) (UniProt P03372). In words: qHTS assay to identify small molecule agonists of the estrogen receptor alpha (ER-alpha) signaling pathway in the presence of an antagonist (AID 1259383). Also: top concentration of the series differs between compounds; nearly all actives have a fitted effect of over 15% in size. Put shortly:
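Stably transfected VM7Luc4E2 reporter cells, kept 5 days in charcoal-stripped serum, received ICI-182,780 at 10.0nM final before compound addition. Following 22hr incubation at 37C and 5% CO2, luciferase signal was read by luminescence.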

Assay [10] concerns the target Androgen receptor (Homo sapiens) (UniProt P10275). Kind of assay: qHTS assay to identify small molecule agonists of the androgen receptor (AR) signaling pathway in the presence of an antagonist (AID 1259381). Also: nearly all actives have a fitted effect of over 15% in size. In short, it runs like this: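 Test compounds at 15 concentrations were incubated for 16hr with MDA-kb2 reporter cells in presence of 3.0uM nilutamide (final). Signal: ONE-Glo luciferase luminescence.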
% is scaled to controls: 0 for no effect and ±100 for the full control effect.

Chain of Estrogen receptor (Homo sapiens) (P03372 whole entry, looked up): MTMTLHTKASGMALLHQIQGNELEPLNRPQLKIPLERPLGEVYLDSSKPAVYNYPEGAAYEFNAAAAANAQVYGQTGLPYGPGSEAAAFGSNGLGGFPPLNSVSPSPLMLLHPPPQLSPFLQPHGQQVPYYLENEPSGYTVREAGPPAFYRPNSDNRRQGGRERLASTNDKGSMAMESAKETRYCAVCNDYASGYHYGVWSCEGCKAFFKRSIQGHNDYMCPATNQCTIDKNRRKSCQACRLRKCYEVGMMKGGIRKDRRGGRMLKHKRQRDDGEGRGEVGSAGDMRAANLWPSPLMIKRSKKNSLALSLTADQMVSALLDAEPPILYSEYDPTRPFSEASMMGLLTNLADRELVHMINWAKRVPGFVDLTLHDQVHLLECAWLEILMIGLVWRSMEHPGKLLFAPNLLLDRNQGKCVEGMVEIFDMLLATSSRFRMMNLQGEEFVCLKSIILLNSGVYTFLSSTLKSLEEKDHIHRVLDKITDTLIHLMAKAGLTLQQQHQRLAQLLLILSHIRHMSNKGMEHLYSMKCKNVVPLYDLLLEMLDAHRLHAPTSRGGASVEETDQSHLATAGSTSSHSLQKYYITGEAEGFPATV
Chain of Estrogen receptor beta (Homo sapiens) (Q92731 whole entry, looked up): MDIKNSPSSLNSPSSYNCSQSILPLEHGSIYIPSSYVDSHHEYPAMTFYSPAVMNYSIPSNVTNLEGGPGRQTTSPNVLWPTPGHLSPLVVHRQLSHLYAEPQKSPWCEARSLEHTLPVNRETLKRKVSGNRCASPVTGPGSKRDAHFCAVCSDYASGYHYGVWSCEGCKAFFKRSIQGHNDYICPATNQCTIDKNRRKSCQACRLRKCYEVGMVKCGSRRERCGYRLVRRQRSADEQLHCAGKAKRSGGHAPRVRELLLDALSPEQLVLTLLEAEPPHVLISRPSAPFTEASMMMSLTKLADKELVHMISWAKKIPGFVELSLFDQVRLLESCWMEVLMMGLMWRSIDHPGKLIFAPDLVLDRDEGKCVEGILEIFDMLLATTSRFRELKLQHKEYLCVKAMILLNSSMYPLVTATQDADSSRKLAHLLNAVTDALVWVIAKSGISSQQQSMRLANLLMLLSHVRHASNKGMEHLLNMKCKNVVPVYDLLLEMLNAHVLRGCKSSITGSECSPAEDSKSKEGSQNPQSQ
Chain of Androgen receptor (Homo sapiens) (P10275 whole entry, looked up): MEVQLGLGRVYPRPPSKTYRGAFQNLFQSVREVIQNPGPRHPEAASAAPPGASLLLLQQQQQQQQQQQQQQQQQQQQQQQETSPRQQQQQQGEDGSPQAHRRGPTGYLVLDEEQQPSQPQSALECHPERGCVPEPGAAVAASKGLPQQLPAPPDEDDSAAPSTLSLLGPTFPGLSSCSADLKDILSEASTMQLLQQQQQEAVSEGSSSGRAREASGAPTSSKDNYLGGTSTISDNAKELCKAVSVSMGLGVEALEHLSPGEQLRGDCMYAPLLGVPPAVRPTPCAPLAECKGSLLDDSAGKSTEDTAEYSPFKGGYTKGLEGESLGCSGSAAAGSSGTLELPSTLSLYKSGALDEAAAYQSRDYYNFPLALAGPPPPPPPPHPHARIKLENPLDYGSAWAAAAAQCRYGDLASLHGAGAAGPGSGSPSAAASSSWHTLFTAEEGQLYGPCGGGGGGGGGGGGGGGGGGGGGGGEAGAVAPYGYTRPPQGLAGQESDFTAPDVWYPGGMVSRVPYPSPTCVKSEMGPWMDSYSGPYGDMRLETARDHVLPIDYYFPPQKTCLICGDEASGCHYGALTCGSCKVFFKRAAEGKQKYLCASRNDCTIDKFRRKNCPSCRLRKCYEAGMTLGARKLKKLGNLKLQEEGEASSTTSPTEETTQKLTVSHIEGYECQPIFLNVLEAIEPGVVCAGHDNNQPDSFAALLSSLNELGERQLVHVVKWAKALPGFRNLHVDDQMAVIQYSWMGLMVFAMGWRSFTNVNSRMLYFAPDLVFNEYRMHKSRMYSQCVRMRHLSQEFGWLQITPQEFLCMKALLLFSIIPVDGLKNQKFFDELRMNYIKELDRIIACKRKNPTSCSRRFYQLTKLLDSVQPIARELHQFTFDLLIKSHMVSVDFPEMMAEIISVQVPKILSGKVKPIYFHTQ

With `C=CCc1cc(OC)c2c(c1)OCO2`, the compound was called inactive in assay [1], in [4] and in assay [8]. Also, the Potency entry in assay [2], in assay [3], in assay [5], in assay [6] and in assay [7] was “inactive” in each case.
On to `BrCCc1ccccc1`, for which the compound was called inactive in [1], in assay [4] and in assay [8]. In addition, the Potency result in assay [2], in assay [3], in assay [5], in assay [6] and in assay [7] was “inactive” each time.
Take `CCC(=O)c1ccc(Cl)cc1`: the outcome in assay [1], in [4] and in assay [8] was inactive. The Potency result in [2], in [3], in assay [5], in assay [6] and in assay [7] was “inactive” in each case.
As to `CCCOC(=O)Cc1ccc(OCC(=O)N(CC)CC)c(OC)c1`, the compound was classed as inactive in assay [1], in [4] and in assay [8]. The Potency result in assay [2], in [3], in [5] and in assay [6] was “inactive” in each case.
For `N#CN`, the outcome in [1] and in assay [4] was inactive. Also, the Potency result in assay [2], in assay [3], in [5], in assay [6] and in [9] was “inactive” throughout.
Turning to `CCOC(=O)CCl`, the compound was classed as inactive in [1], in assay [4] and in assay [8]. For the same compound, the Potency result in assay [2], in [3], in [5], in assay [6] and in assay [9] was “inactive” throughout.
For the compound `O=c1[nH]oc2c1CCNC2`, the compound was classed as inactive in assay [1], in assay [4] and in assay [8]. In addition, the Potency result in assay [2], in assay [3], in [5], in assay [7] and in assay [9] was “inactive” each time.
Consider `CCCC(C)(COC(N)=O)COC(N)=O`, for which the call in assay [1], in assay [4] and in assay [8] was inactive. In addition, the Potency in assay [2] was 25.8 µM (active). The Potency entry in assay [3], in assay [5], in assay [6] and in assay [7] was “inactive” in each case.
Consider `CCc1cc(OC)c(C[C@H](C)N)cc1OC`, for which the outcome in assay [1], in [4] and in assay [8] was inactive. For the same compound, the Potency entry in assay [2] and in assay [3] was “inactive” each time. Further, the Potency in assay [6] is 71.5 µM (active).
Turning to `CCOC(=O)N(C)N=O`, the outcome in [1], in [4] and in [8] was inactive. Moreover, the Potency entry in assay [2], in assay [3], in [5], in [6] and in assay [7] was “inactive” each time.
For `C=C1CC[C@@]2(O)[C@H]3Cc4ccc(O)c5c4[C@@]2(CCN3CC2CC2)[C@H]1O5`, the compound was called inactive in [1], in assay [4] and in [8]. For the same compound, the Potency result in assay [2], in [3], in assay [5] and in [7] was “inactive” each time.
Regarding `O=C(O)C(Cl)Br` (stereo not drawn), the call in assay [1], in assay [4] and in [8] was inactive. Besides, the Potency entry in assay [2], in assay [3], in [5] and in assay [7] was “inactive” each time.
For `CCCCCCCCBr`, the compound was called inactive in assay [1], in assay [4] and in [8]. For the same compound, the Potency entry in [2], in assay [3], in assay [5], in assay [6] and in [7] was “inactive” in each case.
With `C1CN2CCC1CC2`, the result in [1], in assay [4] and in assay [8] was inactive. Besides, the Potency entry in assay [2], in assay [3], in [5], in assay [6] and in [9] was “inactive” each time.
`CC(C)[C@]12CC(=O)[C@H](C)[C@H]1C2`: the compound was classed as inactive in [1], in assay [4] and in assay [8]. In addition, the Potency entry in assay [2], in assay [3], in assay [5], in [6] and in assay [7] was “inactive” in each case.
`[P]#[In]`: the compound was called inactive in assay [1], in [4] and in assay [8]. The Potency result in assay [2], in assay [3], in [5], in [6] and in assay [7] was “inactive” each time.
For the compound `CCN(CCO)CCO`, the outcome in assay [1], in assay [4] and in [8] was inactive. Moreover, the Potency entry in assay [2], in [3], in [5], in [6] and in [9] was “inactive” each time.
Take `CC(C)(C)C(=O)C(Cl)Cl`: the compound was called inactive in [1], in assay [4] and in [8]. Besides, the Potency entry in assay [2], in assay [3], in assay [5], in assay [6] and in assay [7] was “inactive” each time.
Take `NCCOS(=O)(=O)O`: the compound was classed as inactive in [1], in assay [4] and in assay [8]. Also, the Potency result in assay [2], in assay [3], in assay [5], in assay [6] and in assay [9] was “inactive” throughout.
For the compound `NC(=O)OCCCc1ccccc1`, the result in assay [1], in assay [4] and in [8] was inactive. The Potency entry in assay [2], in assay [3], in [5], in [6] and in assay [9] was “inactive” each time.
For `CCCCCCC1CCOC1=O` (stereo not drawn), the compound was called inactive in assay [1], in assay [4] and in assay [8]. In addition, the Potency result in assay [2], in [3], in assay [5], in [6] and in assay [7] was “inactive” in each case.
In the case of `O=C1CCCCC1Cl` (stereo not drawn), the compound was classed as inactive in assay [1], in assay [4] and in [8]. Besides, the Potency result in [2], in assay [3], in assay [5], in [6] and in assay [7] was “inactive” each time.
As to `CC(=O)OCC1=C(C(=O)O)N2C(=O)[C@@H](N)[C@H]2SC1`, the activity change in assay [1] was 0.594% [at 18.9 µM]. For the same compound, the activity change, negative = inhibition in assay [2] is 1.15% [at 19 µM]. Further, the activation in [3] was -0.931% [at 19 µM]. In assay [4], the activity, negative = inhibition is 21.8% [at 19 µM]. Further, the activity change, negative = cytotoxicity in assay [5] is 4.78% [at 19 µM]; in assay [6], 0.632% [at 19 µM]; in assay [7], -2.02% [at 19 µM]. The cAMP activity change in assay [8] is 4.85% [at 18.9 µM].
With `C/C(=N\NC(=O)Nc1cc(F)cc(F)c1)c1ncccc1C(=O)O`, the result in assay [1], in [4] and in assay [8] was inactive. In addition, the Potency result in assay [2], in assay [3], in [5], in assay [6] and in assay [9] was “inactive” in each case.
As to `CC(=NC#N)N(C)Cc1ccc(Cl)nc1`, the outcome in assay [1], in assay [4] and in assay [8] was inactive. In addition, the Potency entry in assay [2], in assay [3], in assay [5], in assay [6] and in assay [7] was “inactive” each time.
Regarding `C[C@H](N)C(=O)c1ccccc1`, the call in assay [1] and in assay [8] was inactive. Moreover, the Potency result in assay [2], in [3], in assay [5], in [6], in [10] and in [7] was “inactive” each time. Besides, the Potency result in assay [9] was “inactive”.
Turning to `COc1cc(CCN)cc(OC)c1OC`, the call in assay [1] and in assay [8] was inactive. The Potency entry in assay [2], in [3], in [5], in [6] and in assay [9] was “inactive” throughout.
As for `Clc1ccc(C(Cl)(Cl)Cl)cn1`, the compound was called inactive in assay [1] and in assay [8]. Besides, the Potency entry in assay [2], in assay [5], in assay [6], in assay [10], in assay [7] and in assay [9] was “inactive” in each case.
Consider `CC1=C2[C@H]3OC(=O)[C@@H](C)[C@@H]3CC[C@@]2(C)C=CC1=O`, for which, in assay [1], the outcome was inactive. The Potency result in assay [2], in assay [5], in [6] and in assay [7] was “inactive” in each case.
With `CCCOc1nn(C(=O)NS(=O)(=O)c2ccccc2C(=O)OC)c(=O)n1C`, the call in assay [1] and in assay [8] was inactive. The Potency result in assay [2], in assay [5], in assay [6] and in [10] was “inactive” throughout.
On to `CC(C)(C)NC[C@H](O)c1ccc(O)cc1Cl`, for which the compound was classed as inactive in assay [1]. Also, the Potency entry in assay [2], in [5] and in assay [6] was “inactive” each time.
